# Measurements taken from PubChem BioAssay (NCI).
# This is part of a sample that, as a whole, favours compounds with a hit. Of some 79,000 tested, about 15% had one in any assay. A number with no mark means an inactive call. The source made the active and inactive calls. Rule as the data show it: active = growth inhibition above about 70%; inactive = the rest.
# Legend:
# [1] = NCI Yeast Anticancer Drug Screen. Data for the rad50 strain (AID 155);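 also: 0% = growth of vehicle-only cultures of the same strain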; settings: S. cerevisiae rad50 strain growth inhibition, hits give high values
# How it was run: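 Relative growth inhibition (compound vs vehicle) was measured in yeast with a defined repair-gene alteration.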
# [2] = NCI Yeast Anticancer Drug Screen. Data for the mec2-1 strain (AID 157); settings: S. cerevisiae mec2-1 strain, hits give high values
# How it was run: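 Test agents were screened against the mec2-1 yeast strain, with defined DNA repair or cell cycle alteration. Growth was scored as inhibition against vehicle-only controls.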
# [3] = NCI Yeast Anticancer Drug Screen. Data for the sgs1 mgt1 strain (AID 161);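 also: 0% = growth of cultures given vehicle only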; settings: S. cerevisiae sgs1 mgt1 strain, hits give high values
# How it was run: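 Genetically altered yeast, compound exposure, growth inhibition relative to vehicle.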
# [4] = NCI Yeast Anticancer Drug Screen. Data for the cln2 rad14 strain (AID 165);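 also: 0% = growth equal to vehicle treated cultures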; settings: S. cerevisiae cln2 rad14 strain, hits give high values
# How it was run: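 Growth of compound-exposed yeast (cln2 rad14 genotype) measured and expressed as inhibition relative to vehicle.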
# [5] = NCI Yeast Anticancer Drug Screen. Data for the bub3 strain (AID 167); settings: S. cerevisiae bub3 mutant strain, hits give high values
# How it was run: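 Screening used yeast with an engineered genetic alteration affecting cell cycle control. Compound-exposed cultures were compared with vehicle cultures, and reduced growth was taken as inhibition.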
# [6] = NCI Yeast Anticancer Drug Screen. Data for the mlh1 rad18 strain (AID 175); settings: S. cerevisiae mlh1 rad18 strain growth inhibition, hits give high values
# How it was run: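 In this whole-cell yeast screen, a strain with altered DNA damage repair is challenged with compound, and its growth is measured against matched vehicle-treated controls.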
# [7] = at 5.0 µM (retest, dose inferred, filed as 0.5)
# [8] = at 50.0 µM (retest, dose inferred, filed as 5.0)
Structure (SMILES),"growth inhibition [1, 7]","growth inhibition [1, 8]",growth inhibition ([1]; at 50.0 µM),"growth inhibition [2, 7]","growth inhibition [2, 8]",growth inhibition ([2]; at 50.0 µM),"growth inhibition [3, 7]","growth inhibition [3, 8]",growth inhibition ([3]; at 50.0 µM),"growth inhibition [4, 7]","growth inhibition [4, 8]",growth inhibition ([4]; at 50.0 µM),"growth inhibition [5, 7]","growth inhibition [5, 8]",growth inhibition ([5]; at 50.0 µM),"growth inhibition [6, 7]","growth inhibition [6, 8]",growth inhibition ([6]; at 50.0 µM)
CCC1C(c2ccccc2O)c2cc3c(cc2OC1N1CCOCC1)OCO3 (configuration not stated),-18%,98% (active),85.9% (active),-32%,99% (active),88.3% (active),-42%,98% (active),88.2% (active),9%,99% (active),88.9% (active),-50%,99% (active),88.8% (active),-13%,98% (active),91.2% (active)
O=C1Oc2ccccc2C(=O)/C1=C/N1C(=O)/C(=C/c2ccccc2)NC1=S,-23%,31%,66.7%,-25%,27%,43.3%,-15%,42%,71.7% (active),4%,37%,60.6%,-6%,45%,53.5%,-33%,40%,54%
Cc1nc(Cl)nc(N)c1[N+](=O)[O-],2%,44%,53.8%,8%,55%,44.1%,3%,30%,24.8%,-3%,19%,10.8%,-6%,31%,22.9%,6%,41%,45.1%
COC1CC2CCC(C)[C@](O)(O2)C(=O)C(=O)N2CCCCC2C(=O)OC(C(C)CC2CCC(O)C(OC)C2)CC(=O)C(C)C=C(C)C(OC(=O)CCCN2CCCC2)C(OC)C(=O)C(C)CC(C)/C=C/C=C/C=C\1C (some centres not stated),96% (active),98% (active),90% (active),98% (active),98% (active),92.3% (active),97% (active),97% (active),92.9% (active),91% (active),96% (active),88.2% (active),97% (active),98% (active),92% (active),96% (active),98% (active),91.5% (active)
Cc1cc(O)c(C=NC(=S)C(N)=S)c(=O)o1,29%,43%,-27.7%,13%,42%,-19.6%,22%,46%,8.7%,14%,22%,-4.4%,21%,49%,-26.5%,17%,42%,-38%
C/C(CCC(=O)O)=N/Nc1ccc(C(=O)O)cc1,11%,74% (active),66%,0%,71% (active),5.4%,1%,64%,17.9%,7%,91% (active),5.85%,2%,91% (active),31.4%,5%,89% (active),23.7%
N#C/C(=C\C(Cl)=C/c1ccccc1)C(N)=S,68%,97% (active),50.1%,45%,99% (active),40.5%,91% (active),98% (active),43.2%,16%,95% (active),98% (active),79% (active),98% (active),99% (active),86% (active),98% (active),40.4%
CCc1ccc(/C=C/c2ccc([N+](=O)[O-])cc2)nc1,0%,68%,62.2%,-5%,41%,40.6%,-5%,42%,33.5%,6%,39%,7.1%,-5%,-8%,45.9%,3%,44%,69.5%
CC1=CC(=O)CC(c2ccccc2)C1 (configuration not stated),43%,98% (active),97.6% (active),30%,99% (active),98.3% (active),22%,99% (active),98.7% (active),11%,97% (active),92.5% (active),31%,99% (active),98.7% (active),55%,99% (active),98.3% (active)
